PubChem BioAssay AID1460 (National Center for Advancing Translational Sciences (NCATS), 2008)
Screen size: about 270,000 compounds; about 5,800 (2.1%) were called active. About 16% were inconclusive and are not listed. Shown is part of a subset that was picked to be rich in actives. Values without a mark were called inactive. Calls come from the whole dose curve; as a rule, active = well fitted inhibition curve with a large enough effect; inconclusive = small, poorly fitted or top-dose-only effect; inactive = flat fitted curve, though single readings scatter.

Molecular target: Microtubule-associated protein tau (Homo sapiens) (UniProt P10636)
Sequence (P10636 561-689 P618L limits assumed): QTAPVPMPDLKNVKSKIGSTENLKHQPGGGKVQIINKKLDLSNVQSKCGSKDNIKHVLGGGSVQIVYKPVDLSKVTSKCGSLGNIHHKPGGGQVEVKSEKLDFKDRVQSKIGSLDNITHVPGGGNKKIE
Assay: qHTS for Inhibitors of Tau Fibril Formation, Thioflavin T Binding; note: nearly all actives have a fitted effect of over 55% in size
Conditions: recombinant tau K18 P301L, heparin-induced fibrillization, ThT fluorescence; series mostly up to 57.4 µM; activity, negative = inhibition: at the top concentration
How it was run: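 Fibril formation assay: tau K18 P301L at 15 uM with trace Alexa 594 label, heparin inducer 20 uM, pH 7 sodium acetate buffer, 37 C for 6 hr; endpoint ThT signal.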
% is set by controls: 0 for no effect and ±100 for the full control effect; potency is the fitted concentration of half-maximal effect.

Row | SMILES | Potency | activity, negative = inhibition
1 | CCc1ccc(/C=C2\SC(N3CCOCC3)=NC2=O)cc1 | – | -5.76%
2 | O=C(CCN1C(=O)c2ccccc2C1=O)Nc1cccc(F)c1 | – | -9.93%
3 | CCCCN(C)c1nnc(NC(=O)Nc2ccc(Br)c(C)c2)s1 | – | 11.5%
4 | Nc1c(-c2cccc(Cl)c2)cnn1-c1cccc([N+](=O)[O-])c1 | 12.6 µM (active) | –
5 | C=CCNC(=S)N/N=C/c1ccc(C)s1 | – | -16.9%
6 | Cc1c(-c2nsc(NC(=O)c3cccc(Cl)c3)n2)nnn1-c1ccccc1C(F)(F)F | – | 10.2%
7 | COC(=O)c1scc(-c2ccccc2)c1S(=O)(=O)Nc1ccccc1 | – | -4.33%
8 | Cc1noc(/C=C/N(C)C)c1S(=O)(=O)N1CCCC(C(=O)NCc2ccco2)C1 (centres undefined) | 28.2 µM (active) | –
9 | Cc1ccc(Nc2c3c(nc4ccccc24)CCC3)cc1 | – | -3.18%
10 | O=C(CCC1N=C2c3ccccc3N=C(SCc3ccccc3F)N2C1=O)NCCc1ccccc1 (centres undefined) | – | -10.8%
11 | CCCOc1ccc(-c2cccc(NS(=O)(=O)c3ccccc3)c2)nn1 | – | -11%
12 | NS(=O)(=O)c1ccc(NC(=O)COC(=O)c2c3c(nc4ccccc24)/C(=C\c2ccc4c(c2)OCO4)CCC3)cc1 | – | -5.39%
13 | CCN(CC)S(=O)(=O)c1cc([N+](=O)[O-])ccc1N=Nc1c(O)n(C)c2ccccc12 | – | -9.16%
14 | CCOC(=O)C1CCCN(S(=O)(=O)c2cc(-c3cc(C)no3)ccc2OC)C1 (centres undefined) | – | -5.37%
15 | CCOc1ccc(C(=O)Nc2ccc3nc4c(c(Nc5ccccc5OC)c3c2)CCCC4)cc1 | 14.1 µM (active) | –
16 | CC(C)C(=O)Nc1nc2c(s1)CC(C(C)(C)C)CC2 (centres undefined) | – | -5.04%
17 | Cc1noc2ncnc(NCc3ccccc3Cl)c12 | – | -8.51%
18 | O=C(Nc1ccccc1Cl)N1CCC(CN2CCCC2)CC1 | – | 0.871%
19 | CC1CCN(S(=O)(=O)c2ccc3c(c2)N(CC(=O)NCCc2ccccc2)C(=O)CO3)CC1 | – | -3.46%
20 | COc1ccc(-c2cc(C3CCN(c4ncccc4[N+](=O)[O-])CC3)[nH]n2)cc1 | 8.91 µM (active) | –
21 | N#Cc1cc([N+](=O)[O-])ccc1Oc1cccc(/C=N/NC(=O)c2ccc(Cl)cc2)c1 | – | -6.07%
22 | COC(OC)c1ccnc(SCc2ccccc2Cl)n1 | – | -5.31%
23 | COc1ccccc1N1CCN(c2ncnc3onc(-c4ccc(F)cc4)c23)CC1 | – | -11%
24 | CN1/C(=C\C(=O)c2cccnc2Cl)C(C)(C)c2ccccc21 | – | -12.7%
25 | O=C(c1cccnc1)N(c1cc2sc(=O)oc2c2ccccc12)S(=O)(=O)c1ccccc1 | 11.2 µM (active) | –

Row | SMILES | Potency | activity, negative = inhibition
26 | Cc1ccc(-c2nc3cccc(C)n3c2Nc2ccc3c(c2)OCCO3)cc1 | – | -16.2%
27 | COc1ccc(NS(=O)(=O)c2cc3c(cc2C)N(C(C)=O)CCO3)cc1 | – | -6.28%
28 | O=C(CSc1nnc(Nc2ccccc2)s1)Nc1cccnc1Cl | – | -18.4%
29 | O=C(CCCN1C(=O)/C(=C\c2ccccc2)SC1=S)Nc1ccccc1O | – | -12.1%
30 | Cc1cccc(C(=O)N2c3nc(-c4ccco4)nn3C3(CCCCC3)[C@@H]3CCCC[C@@H]32)c1 | – | -1.11%
31 | Cc1cc(C)cc(-n2c(SCC(=O)NCC3CCCO3)nc3c([nH]c4ccccc43)c2=O)c1 (centres undefined) | – | -15.4%
32 | CCOc1ccc(/C=N/Nc2nncc(-c3ccccc3)n2)cc1OC | 2.24 µM (active) | –
33 | Cc1cc(C=O)c(C)n1-c1ccc(NC2CCCCC2)c([N+](=O)[O-])c1 | 14.1 µM (active) | –
34 | Cc1ccc(Cn2cc(CCC(=O)NCc3ccc(OC(C)C)cc3)c3ccccc32)cc1 | – | -3.01%
35 | O=C1c2ccccc2C(=O)c2c1cccc2N1CCN(Cc2ccccc2)CC1 | 14.1 µM (active) | –
36 | COc1ccccc1NC(=O)C1=C(C)NC2=C(C(=O)CCC2)C1c1ccc(C)o1 (centres undefined) | – | -2.96%
37 | COCC(=O)N=Nc1c(O)[nH]c2ccccc12 | – | 2.47%
38 | CC(=O)Nc1ccc(NC(=O)c2sc3nc4c(c(-c5ccc(C)cc5)c3c2N)CCC4)cc1 | – | -8.97%
39 | COc1ccccc1NC(=O)C1=C(C)Nc2nc(SCC(=O)c3ccc(C)cc3)nn2C1c1ccccc1C (centres undefined) | – | 14.7%
40 | O=C(Nc1ccc(F)cc1F)c1cnn(-c2ccc(F)cc2)c1-n1cccc1 | – | 7.82%
41 | COc1ccc(Cn2c(=O)cc(C)[nH]c2=S)cc1 | – | -15.3%
42 | O=C(Nc1cccc2ncccc12)C(Cl)(Cl)Cl | – | 8.69%
43 | O=C(CCc1nc(CN2CCN(S(=O)(=O)c3ccc(Cl)cc3)CC2)no1)N1CCCCC1 | – | -2.38%
44 | COCCNC(=S)Nc1cc(S(=O)(=O)N2CCOCC2)ccc1N1CCCCC1 | 35.5 µM (active) | –
45 | COc1ccc(-c2noc(-c3ccc(N4CCN(c5ccccc5)CC4)c([N+](=O)[O-])c3)n2)cc1OC | – | -14.1%
46 | Cc1noc(/C=C/N(C)C)c1S(=O)(=O)N1CCCC(C(=O)Nc2cccc(F)c2)C1 (centres undefined) | – | -18.5%
47 | CCC(C)(C)NC(=O)C1c2ccccc2Oc2ccccc21 | – | -0.856%
48 | CN(C)CCCN(C(=O)COc1ccccc1)c1nc2c(Cl)cccc2s1 | – | 3.98%
49 | COc1ccccc1N1CCN(S(=O)(=O)CCNC(=O)COc2ccc(F)cc2)CC1 | – | -9.39%
